# Data: article PMC4081100, “A DNA-binding-site landscape and regulatory network analysis for NAC transcription factors in Arabidopsis thaliana”
# Tests used:
# Assay in all cases: universal protein binding microarray (PBM); transcription factors of Arabidopsis thaliana; high values mean tight binding
# GST-NTL8 NAC domain = biological target: T1, GST-NTL8 NAC domain (Arabidopsis thaliana, UniProt Q9XIN7 14-156); conditions: protein: recombinant; tags: GST; chain copies: 2; dsDNA, one strand shown
# T1 sequence: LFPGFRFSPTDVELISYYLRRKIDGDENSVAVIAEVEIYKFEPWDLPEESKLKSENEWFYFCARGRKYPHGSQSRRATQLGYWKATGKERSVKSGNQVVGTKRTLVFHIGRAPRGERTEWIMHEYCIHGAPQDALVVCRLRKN
# Outline: (§1)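 Binding is expressed as the normalised enrichment score (E-score). Proteins carrying a GST tag, whether NAC-domain, full-length or DNA-binding-domain forms, were induced in cells, and zinc acetate was added for zinc-finger proteins. After purification on glutathione–Sepharose 4B and quantification by A280 or anti-GST western blot, each was applied in duplicate at 200 to 500 nM final to custom all-10-mer Agilent 4 × 180K arrays made double-stranded by primer extension. Gapped and ungapped 8-mers were scored.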
# GST-WRKY1(266-371) = GST-WRKY1(266-371) (Arabidopsis thaliana, UniProt Q9SI37 266-371); conditions: protein: recombinant; tags: GST; dsDNA, one strand shown
# Chain of GST-WRKY1(266-371) (Q9SI37 266-371): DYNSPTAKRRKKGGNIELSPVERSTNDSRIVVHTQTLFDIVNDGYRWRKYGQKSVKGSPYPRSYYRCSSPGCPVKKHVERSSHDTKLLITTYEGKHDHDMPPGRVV
# Outline: as §1
# GST-NAP(1-166) = biological target: T2, GST-NAP(1-166) (Arabidopsis thaliana, UniProt O49255 1-166); conditions: protein: recombinant; tags: GST; chain copies: 2; dsDNA, one strand shown
# T2 sequence: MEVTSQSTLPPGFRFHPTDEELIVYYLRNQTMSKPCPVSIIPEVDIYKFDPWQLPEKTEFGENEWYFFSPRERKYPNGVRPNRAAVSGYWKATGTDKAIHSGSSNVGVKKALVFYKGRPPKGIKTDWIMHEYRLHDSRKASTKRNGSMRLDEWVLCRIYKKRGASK
# Outline: as §1
# GST-ANAC092(1-176) = biological target: T3, GST-ANAC092(1-176) (Arabidopsis thaliana, UniProt Q9FKA0 1-176); conditions: protein: recombinant; tags: GST; chain copies: 2; dsDNA, one strand shown
# T3 sequence: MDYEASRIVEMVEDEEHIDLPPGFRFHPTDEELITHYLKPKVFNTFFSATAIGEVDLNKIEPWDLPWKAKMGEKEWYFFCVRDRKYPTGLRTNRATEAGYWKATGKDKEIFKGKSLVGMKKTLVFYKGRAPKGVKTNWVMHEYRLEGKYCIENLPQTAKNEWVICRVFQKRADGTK
# Outline: as §1
# GST-NTL6(1-168) = GST-NTL6(1-168) (Arabidopsis thaliana, UniProt Q9SCK6 1-168); conditions: protein: recombinant; tags: GST; chain copies: 2; dsDNA, one strand shown
# Chain of GST-NTL6(1-168) (Q9SCK6 1-168): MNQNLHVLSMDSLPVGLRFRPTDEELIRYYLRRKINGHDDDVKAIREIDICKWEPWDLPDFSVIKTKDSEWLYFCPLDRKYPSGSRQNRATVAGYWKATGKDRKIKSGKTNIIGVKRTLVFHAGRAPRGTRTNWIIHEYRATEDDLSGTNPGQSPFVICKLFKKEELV
# Outline: as §1
# [1] = biological target: T4, GST-ANAC092(1-285) full length (Arabidopsis thaliana, UniProt Q9FKA0 1-285); conditions: protein: recombinant; tags: GST; chain copies: 2; dsDNA, one strand shown
# T4 sequence: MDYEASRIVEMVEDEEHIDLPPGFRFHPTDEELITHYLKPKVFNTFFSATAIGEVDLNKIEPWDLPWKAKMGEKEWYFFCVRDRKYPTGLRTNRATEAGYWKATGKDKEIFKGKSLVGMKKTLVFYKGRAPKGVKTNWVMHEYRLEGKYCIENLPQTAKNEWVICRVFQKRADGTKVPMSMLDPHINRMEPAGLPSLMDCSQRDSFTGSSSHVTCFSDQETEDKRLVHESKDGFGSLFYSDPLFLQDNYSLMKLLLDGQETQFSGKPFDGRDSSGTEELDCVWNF
# Outline: as §1
sequence,measurement,setting,value
AGTCAAGC,binding signal,GST-NTL8 NAC domain,0.0828 E-score
same,binding signal,GST-WRKY1(266-371),0.459 E-score
CTCGGTCA,binding signal,GST-NTL8 NAC domain,0.0649 E-score
same,binding signal,GST-WRKY1(266-371),0.451 E-score
GGGGGGAA,binding signal,GST-NTL8 NAC domain,0.453 E-score
GTCGTCAA,binding signal,GST-NAP(1-166),0.0529 E-score
same,binding signal,GST-WRKY1(266-371),0.424 E-score
GGAGGAAA,binding signal,GST-ANAC092(1-176),0.124 E-score
same,binding signal,GST-NTL6(1-168),0.146 E-score
same,binding signal,GST-NTL8 NAC domain,0.459 E-score
CAATTGAC,binding signal,GST-NAP(1-166),0.054 E-score
same,binding signal,GST-WRKY1(266-371),0.435 E-score
AGGGTCAA,binding signal,GST-NTL8 NAC domain,0.0535 E-score
same,binding signal,GST-WRKY1(266-371),0.483 E-score
AGTCGTCG,binding signal,GST-NAP(1-166),0.119 E-score
same,binding signal,GST-WRKY1(266-371),0.432 E-score
CGGTCAAC,binding signal,GST-NAP(1-166),0.118 E-score
same,binding signal,GST-WRKY1(266-371),0.495 E-score
GGTCAATA,binding signal,[1],0.0505 E-score
same,binding signal,GST-NAP(1-166),0.0842 E-score
same,binding signal,GST-WRKY1(266-371),0.482 E-score
GTCAAGAC,binding signal,[1],0.0871 E-score
same,binding signal,GST-WRKY1(266-371),0.446 E-score
